Measurements taken from PubChem BioAssay (NCI).
Compounds without any hit were thinned out: in the full panel of roughly 79,000, 15% have a hit. Activity calls are given as the source filed them. No stated cut-off is given here; in the data, active means growth inhibition above about 70%; inactive means the rest.

Columns and labels:
[1] = NCI Yeast Anticancer Drug Screen. Data for the rad52 strain (AID 147);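 further: 0% = growth of vehicle-treated control cultures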; conditions: S. cerevisiae rad52 mutant growth inhibition, stronger effect = higher value
Summary of the method: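 Measured: yeast growth inhibition. System: strain with a defined DNA damage repair alteration. Reference: vehicle-treated control cultures.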

[2] = NCI Yeast Anticancer Drug Screen. Data for the wt1 strain (AID 149);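 further: 0% = growth of vehicle-treated wt1 cultures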; conditions: S. cerevisiae wt1 strain (SPY 50644) growth inhibition, stronger effect = higher value
Summary of the method: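 Using yeast strain wt1, compound-induced growth inhibition was determined against vehicle-treated cultures.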

[3] = NCI Yeast Anticancer Drug Screen. Data for the rad50EPP+ strain (AID 151);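 further: 0% = growth of vehicle-treated control cultures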; conditions: S. cerevisiae rad50 mutant strain, stronger effect = higher value
Summary of the method: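 One strain with a rad50 alteration (rad50EPP+) was compound-treated, its growth then compared to that of vehicle controls.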

[4] = NCI Yeast Anticancer Drug Screen. Data for the mgt1 strain (AID 153); conditions: S. cerevisiae mgt1 mutant growth inhibition, stronger effect = higher value
Summary of the method: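 After exposure of the mgt1 yeast mutant to compound, growth was measured and reported as inhibition compared with vehicle controls.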

[5] = NCI Yeast Anticancer Drug Screen. Data for the rad50 strain (AID 155);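 further: 0% = growth of vehicle-only cultures of the same strain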; conditions: S. cerevisiae rad50 strain growth inhibition, stronger effect = higher value
Summary of the method: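 Relative growth inhibition (compound vs vehicle) was measured in yeast with a defined repair-gene alteration.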

[6] = NCI Yeast Anticancer Drug Screen. Data for the mec2-1 strain (AID 157); conditions: S. cerevisiae mec2-1 strain, stronger effect = higher value
Summary of the method: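 Test agents were screened against the mec2-1 yeast strain, with defined DNA repair or cell cycle alteration. Growth was scored as inhibition against vehicle-only controls.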

[7] = NCI Yeast Anticancer Drug Screen. Data for the rad14 strain (AID 159);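 further: 0% = growth of vehicle-treated control cultures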; conditions: S. cerevisiae rad14 strain growth inhibition, stronger effect = higher value
Summary of the method: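 Screen for anticancer potential: a yeast strain altered in DNA damage repair is grown with compound, and reduced growth is quantified against vehicle controls.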

[8] = NCI Yeast Anticancer Drug Screen. Data for the CLN2oe strain (AID 163);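 further: 0% = growth of vehicle-only control cultures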; conditions: S. cerevisiae CLN2oe strain, stronger effect = higher value
Summary of the method: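 Here, growth inhibition in a cell-cycle-altered yeast strain after compound exposure was quantified against vehicle control growth.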

[9] = NCI Yeast Anticancer Drug Screen. Data for the cln2 rad14 strain (AID 165);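 further: 0% = growth equal to vehicle treated cultures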; conditions: S. cerevisiae cln2 rad14 strain, stronger effect = higher value
Summary of the method: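 Growth of compound-exposed yeast (cln2 rad14 genotype) measured and expressed as inhibition relative to vehicle.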

[10] = NCI Yeast Anticancer Drug Screen. Data for the bub3 strain (AID 167); conditions: S. cerevisiae bub3 mutant strain, stronger effect = higher value
Summary of the method: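 Screening used yeast with an engineered genetic alteration affecting cell cycle control. Compound-exposed cultures were compared with vehicle cultures, and reduced growth was taken as inhibition.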

[11] = NCI Yeast Anticancer Drug Screen. Data for the wt2 strain (AID 169);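 further: 0% = growth of vehicle-treated yeast cultures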; conditions: S. cerevisiae wt2 strain growth inhibition, stronger effect = higher value
Summary of the method: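 Genetically defined yeast strains from a DNA-repair/cell-cycle panel were used. Compound-exposed yeast growth was measured, and the inhibition was calculated relative to vehicle treatment.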

[12] = NCI Yeast Anticancer Drug Screen. Data for the mlh1 strain (AID 171);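 further: 0% = growth of vehicle-treated control cultures of the same strain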; conditions: S. cerevisiae mlh1 strain growth inhibition, stronger effect = higher value
Summary of the method: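 Here the genetically defined yeast mutant is grown with each compound, and the extent to which its growth falls below that of vehicle-exposed cells is reported.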

[13] = NCI Yeast Anticancer Drug Screen. Data for the sgs1 strain (AID 173);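 further: 0% = growth of vehicle-only control cultures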; conditions: S. cerevisiae sgs1 mutant, stronger effect = higher value
Summary of the method: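 Relative growth inhibition, referenced to vehicle, was determined in a yeast strain with a defined alteration affecting DNA damage repair or cell cycle control after compound exposure.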

[14] = NCI Yeast Anticancer Drug Screen. Data for the mlh1 rad18 strain (AID 175); conditions: S. cerevisiae mlh1 rad18 strain growth inhibition, stronger effect = higher value
Summary of the method: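 In this whole-cell yeast screen, a strain with altered DNA damage repair is challenged with compound, and its growth is measured against matched vehicle-treated controls.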

[15] = NCI Yeast Anticancer Drug Screen. Data for the rad18 strain (AID 177); conditions: S. cerevisiae rad18 mutant growth inhibition, stronger effect = higher value
Summary of the method: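 Screen uses a yeast strain with a defined lesion in DNA damage repair; compound effect is read as loss of growth compared to untreated vehicle cultures.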

[16] = at 5.0 µM (retest, dose inferred, filed as 0.5)
[17] = at 50.0 µM (retest, dose inferred, filed as 5.0)

Measured: growth inhibition

O=C(/N=N/C(=O)Oc1ccccc1)Oc1ccccc1
active: [5]; [17] 96% | [6]; [17] 97% | [14]; [17] 98%
inactive: [1]; at 1.2 µM -49% | [1]; at 3.7 µM -54% | [1]; at 11.0 µM -52% | [1]; at 33.0 µM -38% | [1]; at 100.0 µM 24% | [2]; at 1.2 µM -57% | [2]; at 3.7 µM -51% | [2]; at 11.0 µM -46% | [2]; at 33.0 µM -32% | [2]; at 100.0 µM 37% | [3]; at 1.2 µM -87% | [3]; at 3.7 µM -110% | [3]; at 11.0 µM -106% | [3]; at 33.0 µM -46% | [3]; at 100.0 µM -82% | [4]; at 1.2 µM -61% | [4]; at 3.7 µM -61% | [4]; at 11.0 µM -63% | [4]; at 33.0 µM -29% | [4]; at 100.0 µM 57% | [5]; at 1.2 µM -81% | [5]; at 3.7 µM -66% | [5]; [16] 30% | [5]; at 11.0 µM -107% | [5]; at 33.0 µM -40% | [5]; at 50.0 µM 56.4% | [5]; at 100.0 µM 45% | [6]; at 1.2 µM -97% | [6]; at 3.7 µM -47% | [6]; [16] 53% | [6]; at 11.0 µM -87% | [6]; at 33.0 µM -52% | [6]; at 50.0 µM 8.5% | [6]; at 100.0 µM -16% | [7]; at 1.2 µM -26% | [7]; at 3.7 µM -26% | [7]; at 11.0 µM -10% | [7]; at 33.0 µM -15% | [7]; at 100.0 µM 5% | [8]; at 1.2 µM 9% | [8]; at 3.7 µM 22% | [8]; at 11.0 µM 16% | [8]; at 33.0 µM 40% | [8]; at 100.0 µM 40% | [9]; [16] 5% | [9]; [17] 59% | [9]; at 50.0 µM 43.6% | [10]; at 1.2 µM -25% | [10]; at 3.7 µM -29% | [10]; [16] 50% | [10]; at 11.0 µM -17% | [10]; at 33.0 µM 2% | [10]; [17] 69% | [10]; at 50.0 µM 55% | [10]; at 100.0 µM 65% | [11]; at 1.2 µM -46% | [11]; at 3.7 µM -48% | [11]; at 11.0 µM -54% | [11]; at 33.0 µM -39% | [11]; at 100.0 µM 48% | [12]; at 1.2 µM -70% | [12]; at 3.7 µM -85% | [12]; at 11.0 µM -78% | [12]; at 33.0 µM -44% | [12]; at 100.0 µM 3% | [13]; at 1.2 µM -78% | [13]; at 3.7 µM -80% | [13]; at 11.0 µM -35% | [13]; at 33.0 µM -27% | [13]; at 100.0 µM 59% | [14]; [16] 44% | [14]; at 50.0 µM 49% | [15]; at 1.2 µM -44% | [15]; at 3.7 µM -72% | [15]; at 11.0 µM -72% | [15]; at 33.0 µM -58% | [15]; at 100.0 µM 45%
